Reference: the supplement of paper PMC6555819

Columns and labels:
Assay in all cases: PBM binding z-score (relative to random genomic background probes); higher = stronger binding; sequences stand for … in GC…GCGATTGACAGCGTAGAATGAAGG
[1] = test system: RARb homodimer (NR concentration 270 nM)
Method in brief: (§1)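 Antibodies against each partner of ligand-free nuclear receptor dimers (one per run) detected binding on custom Agilent 4×180K protein-binding microarrays after 1 h incubation. The double-stranded probes had 34-nt variable regions carrying direct-repeat seeds, single-nucleotide variants, half-site ablations and random human genomic background sequences. Binding z-scores, from regression-normalized fluorescence, use the random background probes as reference.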

[2] = test system: RARg:RXRa (NR concentration 270 nM, RXRa partner concentration 90 nM)
Method in brief: as §1

[3] = test system: RARg homodimer (NR concentration 270 nM)
Method in brief: as §1

[4] = test system: RXRa DBDmut IVT, anti-RXR (DBD mutation: RXRa K156A/R161A, NR concentration 90 nM)
Method in brief: as §1

[5] = test system: RXRa homodimer (NR concentration 180 nM)
Method in brief: as §1

[6] = test system: THRa:RXRa (NR concentration 90 nM, RXRa partner concentration 90 nM)
Method in brief: as §1

[7] = test system: THRa homodimer (NR concentration 90 nM)
Method in brief: as §1

[8] = test system: VDR:RXRa (NR concentration 270 nM, RXRa partner concentration 90 nM)
Method in brief: as §1

[9] = test system: VDR homodimer (NR concentration 270 nM)
Method in brief: as §1

Sequence | PBM binding z-score [1] | PBM binding z-score [2] | PBM binding z-score [3] | PBM binding z-score [4] | PBM binding z-score [5] | PBM binding z-score [6] | PBM binding z-score [7] | PBM binding z-score [8] | PBM binding z-score [9]
ATCTCTAGGTAATGATAGTTCAGTGAATGCAAAT | 0.921 | 0.493 | 0.864 | 0.246 | 0.462 | 0.79 | 0.35 | 0.849 | 0.644
GCTTACGGGTCAAAGGTTATTGCATGAATAGAAT | 3.23 | 6.79 | 4.49 | 2.83 | 9.29 | 3.78 | 0.27 | 5.54 | 1.81
ATATGTAGGTTAGCTGGGGTCATTCAGACTAGGC | 3.87 | 4.18 | 2.91 | 2.27 | 5.35 | 5.18 | 3.18 | 6.27 | 5.47
ACAAGCAGGCCAAGGGTCACTCAAGATTAGTCCG | 3.85 | 4.28 | 4.23 | 0.479 | 4.21 | 2.67 | 0.327 | 2.94 | 0.958
GTTCGGAGGACAAGGTCAGAGCTTTGTCCGTAGA | 2.99 | 2.91 | 3.51 | 0.7 | 1.91 | 3.06 | 1.52 | 1.42 | 0.65
ATCGAAAGGTCGACGAGCTGAGTATACACCGTTT | 2.38 | 3.86 | 3.6 | 1.09 | 4.01 | 1.58 | -0.705 | 2.15 | 0.176
TTACCAAGGTGAGCTGGGGTCGTTGATCCAACTC | 1.42 | 1.31 | 0.493 | -0.222 | 2.1 | 4.38 | 1.23 | 4.15 | 1.84
CCTTACGGGTCACCCCAGGTTATAGCATCGGAGT | 3.53 | 5.05 | 4.77 | 0.177 | 5.34 | 5.16 | 1.21 | 4.91 | 1.41
CCCACTGGGGCATAAGGTTACCATAAGCCAGCCC | 1.49 | 1.56 | 1.09 | -1.4 | 1.07 | 1.92 | 1.01 | -0.113 | -0.364
ACAGACAGGTGAGTGAAGGTAACTCACCTGGACG | 0.335 | 0.343 | 0.628 | -0.647 | 0.429 | 1.83 | -0.0711 | -0.173 | -0.74
ACTCGGAGGAGAAAGGTCAGAGCTACGCCAGTGA | 4.21 | 4.22 | 4.04 | 0.158 | 4 | 2.36 | -0.0607 | 2.16 | 0.437
CCGAGTAGGTTATGGGGCATACAGGCAACGGTGA | 0.844 | 0.575 | 0.725 | -0.471 | 0.691 | 0.28 | -0.0646 | 0.117 | 0.0894
TGAATGAGGTTATAAGATCGGGGAACGTTGCAAA | 0.0926 | 1.17 | 0.891 | 0.942 | 1.77 | 1.76 | 0.158 | 0.904 | 0.395
AGAAGGAGGTTATACGTAGATCAGGGAAGAAAGT | 1.26 | 1.3 | 1.11 | 0.234 | 1.59 | 1.28 | 0.665 | 0.711 | 0.752
AGTCAAAGTTCGTCTAGGTAACGTAAGATATGCT | 1.35 | 1.99 | 2.11 | 3.25 | 1.39 | 1.97 | 0.129 | 2.59 | 2.49
GCGACTGGGGGATCAGCAGGTTACCATAACTTAA | 0.909 | 0.837 | 0.34 | 0.58 | 1 | 1.67 | 0.806 | 0.855 | 0.0827
GCGACTGGGGCAAAACAGGTTACCATAAGGTTGG | 1.31 | 0.535 | 0.627 | -0.186 | 0.658 | 2.3 | 0.0603 | 0.212 | -0.526
CCTAGTTGGTCAATGTCACACACGCTATAGGTAC | 1.52 | 1.07 | 1.59 | 1.04 | 0.701 | 0.639 | 0.635 | 0.974 | 0.802
TCATATAGGTAAATGATAGGTGAAAGTCCGATCT | 0.731 | 0.906 | 0.775 | 1.92 | 1.15 | 0.682 | 0.132 | 1.15 | 0.346
GCAGACAGGTGCAACGCAGGTAACTCAGGGTGGC | -0.431 | -0.314 | -0.365 | 0.123 | 0.00957 | 2.13 | -0.805 | -0.467 | -0.15
GCTAGTTGGTCAGTAAAAGGTTACACACCGGTCG | 2.7 | 2.11 | 1.34 | 0.00211 | 1.59 | 1.42 | 0.424 | 0.877 | 0.234
ATCTCTAAGTAAAGTTCAGTGAAAGATCGATAGA | 2.32 | 1.98 | 2.42 | 1.71 | 1.26 | 0.85 | -0.131 | 1.67 | 2.32
CAAACTAGGTCAAGAGATCAAAGTCCGCTTCCCG | 3.07 | 4.48 | 4.39 | 1.59 | 3.3 | 2.63 | 0.798 | 1.59 | 0.64
TCTAGTAGGTTACCAATGGGGCATTCAGCTTTCT | 0.934 | 1.47 | 0.705 | 1.13 | 0.88 | 0.163 | -0.277 | 0.81 | 0.254
